# Assay results taken from the supplement of paper PMC7411054.
# Structures can show the parent of a compound that is named as a salt.
# Experiments:
# Settings in all cases: treatment time: 24 h
# WPMY1-CANX-COX4 [1] = experiment: lowest phenotypically active concentration; higher = less potent
# How it was run: (§1)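 The reporter lines, fifteen in total and built by gene editing in A549, HepG2 and WPMY1 cells, used BFP for segmentation alongside GFP and RFP/FusionRed markers. Each was treated at 0.3, 1, 3 or 9 µM for 24 h in four wells and then imaged live, with live-cell features normalised to solvent control wells. Deviation meant ≥3 of 4 wells beyond the 95th percentile of control Euclidean distances; reproducibility meant a median replicate Pearson correlation above the 95th percentile of non-replicates. Only conditions meeting both were scored as phenotypically active.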
# A549-ACTB-RAB5A = experiment: phenotypically active (imaging signature differs from DMSO and reproducible) at any of 0.3-9 uM (binary (1 = active, 0 = inactive)); higher = active
# How it was run: as §1
# A549-CANX-COX4 = experiment: as above
# How it was run: as §1
# A549-GM130-SQSTM1 = experiment: as above
# How it was run: as §1
# A549-TP53BP1-CLTA = experiment: as above
# How it was run: as §1
# A549-TUBA1B-RELA = experiment: as above
# How it was run: as §1
# HepG2-ACTB-RAB5A = experiment: as above
# How it was run: as §1
# HepG2-CANX-COX4 = experiment: as above
# How it was run: as §1
# HepG2-GM130-SQSTM1 [2] = experiment: as above
# How it was run: as §1
# HepG2-TP53BP1-CLTA = experiment: as above
# How it was run: as §1
# HepG2-TUBA1B-RELA = experiment: as above
# How it was run: as §1
# WPMY1-ACTB-RAB5A [3] = experiment: as above
# How it was run: as §1
# WPMY1-CANX-COX4 [4] = experiment: as above
# How it was run: as §1
# WPMY1-GM130-SQSTM1 [5] = experiment: as above
# How it was run: as §1
# WPMY1-TP53BP1-CLTA = experiment: as above
# How it was run: as §1
# WPMY1-TUBA1B-RELA = experiment: as above
# How it was run: as §1
# WPMY1-ACTB-RAB5A [6] = experiment: lowest phenotypically active concentration; higher = less potent
# How it was run: as §1
# HepG2-GM130-SQSTM1 [7] = experiment: as above
# How it was run: as §1
# WPMY1-GM130-SQSTM1 [8] = experiment: as above
# How it was run: as §1
Compound,lowest phenotypically active concentration (WPMY1-CANX-COX4 [1]) [µM],phenotypically active (A549-ACTB-RAB5A),phenotypically active (A549-CANX-COX4),phenotypically active (A549-GM130-SQSTM1),phenotypically active (A549-TP53BP1-CLTA),phenotypically active (A549-TUBA1B-RELA),phenotypically active (HepG2-ACTB-RAB5A),phenotypically active (HepG2-CANX-COX4),phenotypically active (HepG2-GM130-SQSTM1 [2]),phenotypically active (HepG2-TP53BP1-CLTA),phenotypically active (HepG2-TUBA1B-RELA),phenotypically active (WPMY1-ACTB-RAB5A [3]),phenotypically active (WPMY1-CANX-COX4 [4]),phenotypically active (WPMY1-GM130-SQSTM1 [5]),phenotypically active (WPMY1-TP53BP1-CLTA),phenotypically active (WPMY1-TUBA1B-RELA),lowest phenotypically active concentration (WPMY1-ACTB-RAB5A [6]) [µM],lowest phenotypically active concentration (HepG2-GM130-SQSTM1 [7]) [µM],lowest phenotypically active concentration (WPMY1-GM130-SQSTM1 [8]) [µM]
Cc1ccc(C(=O)Oc2ccc(C(O)CNC(C)(C)C)cc2OC(=O)c2ccc(C)cc2)cc1 (configuration not stated) [bitolterol],9,0 (inactive),0 (inactive),0 (inactive),0 (inactive),0 (inactive),0 (inactive),0 (inactive),0 (inactive),0 (inactive),0 (inactive),0 (inactive),1 (active),0 (inactive),0 (inactive),0 (inactive),,,
CCN1C(=O)NC(c2ccccc2)C1=O (configuration not stated) [ethotoin],3,0 (inactive),0 (inactive),0 (inactive),0 (inactive),0 (inactive),0 (inactive),0 (inactive),0 (inactive),0 (inactive),0 (inactive),1 (active),1 (active),0 (inactive),0 (inactive),0 (inactive),3,,
Cc1nc[nH]c1C1CCN(c2nc3cccc4c3n2CCC4=O)CC1,,0 (inactive),0 (inactive),0 (inactive),0 (inactive),0 (inactive),0 (inactive),0 (inactive),0 (inactive),1 (active),0 (inactive),0 (inactive),0 (inactive),0 (inactive),0 (inactive),0 (inactive),,,
COc1ccc(C[C@@H]2c3cc(OC)c(OC)cc3CC[N@+]2(C)CCC(=O)OCCCCCOC(=O)CC[N@@+]2(C)CCc3cc(OC)c(OC)cc3[C@H]2Cc2ccc(OC)c(OC)c2)cc1OC [Cisatracurium besylate],,0 (inactive),0 (inactive),0 (inactive),0 (inactive),0 (inactive),0 (inactive),0 (inactive),1 (active),0 (inactive),0 (inactive),0 (inactive),0 (inactive),1 (active),0 (inactive),0 (inactive),,9,9
O=S(=O)(NCCCCCCc1ccccc1)c1cccc2c(Cl)cccc12,≤ 0.3,0 (inactive),0 (inactive),0 (inactive),0 (inactive),0 (inactive),0 (inactive),0 (inactive),0 (inactive),0 (inactive),1 (active),1 (active),1 (active),0 (inactive),0 (inactive),0 (inactive),≤ 0.3,,
COC(=O)C1=C(C)NC(C)=C(C(=O)OC)C1c1ccccc1[N+](=O)[O-] [nifedipine],,0 (inactive),0 (inactive),0 (inactive),0 (inactive),0 (inactive),0 (inactive),0 (inactive),0 (inactive),0 (inactive),0 (inactive),0 (inactive),0 (inactive),1 (active),0 (inactive),0 (inactive),,,9
COC(=O)[C@@H]1[C@H]2C[C@H]3c4[nH]c5ccccc5c4CCN3C[C@@H]2CC[C@@H]1O [Yohimbine hydrochloride],,0 (inactive),0 (inactive),0 (inactive),0 (inactive),0 (inactive),0 (inactive),0 (inactive),0 (inactive),0 (inactive),0 (inactive),0 (inactive),0 (inactive),1 (active),0 (inactive),0 (inactive),,,9
CC(C)[C@H](N)C(=O)OCC(CO)OCn1cnc2c(=O)[nH]c(N)nc21 (some centres not stated) [valganciclovir],,0 (inactive),0 (inactive),0 (inactive),0 (inactive),0 (inactive),0 (inactive),0 (inactive),0 (inactive),0 (inactive),0 (inactive),0 (inactive),0 (inactive),1 (active),0 (inactive),0 (inactive),,,1
Cc1cc2c(s1)Nc1ccccc1N=C2N1CCN(C)CC1 [Olanzapine],,0 (inactive),0 (inactive),0 (inactive),0 (inactive),0 (inactive),0 (inactive),0 (inactive),0 (inactive),0 (inactive),1 (active),0 (inactive),0 (inactive),0 (inactive),0 (inactive),0 (inactive),,,
C[C@]12CC[C@@H]3c4ccc(O)cc4CC[C@H]3[C@@H]1CC[C@@H]2OC(=O)CCC1CCCC1 [estradiol cypionate],,0 (inactive),0 (inactive),0 (inactive),0 (inactive),0 (inactive),0 (inactive),0 (inactive),0 (inactive),0 (inactive),0 (inactive),0 (inactive),0 (inactive),1 (active),0 (inactive),0 (inactive),,,9
COC(=O)[C@H]1[C@H]2C[C@H]3c4[nH]c5ccccc5c4CCN3C[C@H]2CC[C@@H]1O [Rauwolscine hydrochloride],,0 (inactive),0 (inactive),0 (inactive),0 (inactive),0 (inactive),0 (inactive),0 (inactive),0 (inactive),0 (inactive),0 (inactive),0 (inactive),0 (inactive),1 (active),0 (inactive),0 (inactive),,,3
